Data on five compounds can be found in PubChem BioAssay.

Inconclusive results are not listed. Calls of active or inactive are those of the source.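 The calls were made as follows, unless noted: active = cell viability at or below a set limit in both duplicate runs, the limit being the all-compound median minus 4 SD (cut at about 23% in these data, passing the limit was not always enough); inconclusive = no clear call, values can overlap the other calls; inactive = the rest.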

The nature of assay [1]: reducers of endogenous Her2 protein level, primary screen, SKBR3 breast tumor cells, AlphaScreen, ATP viability (AID 461;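 active = Her2 level under about 52% in both replicate screens, with viability over 70% of control, limit read from the data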;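 as to Her2 level: lower value means less Her2 protein in the cells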;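 as to viability: percent of carrier control wells set as 100% viability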). Conditions: 18-24 h, measured here: SKBR3 viability, ATP luminescence, at 10 µM. For orientation: Alpha assays give light when donor and acceptor beads are brought close together.
The target in assay [2] is Receptor tyrosine-protein kinase erbB-2 (Homo sapiens) (UniProt P04626). Described as above. Conditions: 18-24 h, at 10 µM, stronger effect = lower value.
A short description of assay [3]: SK-BR-3 cell growth inhibitors, pilot screen, 24 h, human (AID 572;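 active = viability at or below 10% of carrier control in both of two separate runs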;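 also: compound exposure lasted between 18 and 24 h rather than exactly 24 h; 100% = carrier-treated control wells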). Conditions: SK-BR-3 viability, CellTiter-Glo luminescence, at 10 µM, stronger effect = lower value. (ATP-based viability assays read luminescence as a measure of living cells.)
Assay [4] can be described thus: HUVEC growth inhibition – cell-based, human, primary screen (AID 575;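 active = viability at or below 30% in both replicate assays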;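 also: 100% = median of untreated cell wells with 0.1% DMSO on each plate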). Conditions: HUVEC proliferation, CellTiter-Glo luminescence, 72 h; at 10 µM; stronger effect = lower value.
The nature of assay [5]: growth inhibitors of H69AR lung tumor, primary screen, human, duplicate replicates (AID 580;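 active = viability at or under a set limit in both replicates, limit being median viability minus 3 SD, cut at about 48% in these data, passing the limit was not always enough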;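 also: 100% = mean luminescence of untreated wells and 0% = no signal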). Conditions: H69AR lung tumor cells viability, ATP luminescence, 72 h; at 10 µM; stronger effect = lower value.
The nature of assay [6]: reversal of MRP1-mediated doxorubicin resistance, pilot screen, H69AR cells, doxorubicin co-treatment (AID 601;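 active = viability loss from added drug above about 55%, and viability with drug at most 40%, in both replicates, limit read from the data, passing the limit was not always enough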). Conditions: CellTiter-Glo, 72 h, at 10 µM; for differential viability (reversal): stronger effect = higher value.
Assay [7] is described as follows: 384-well plate pilot, post-Golgi transport modulator project, inhibition of yeast transport mutant growth (AID 636; in the data active = inhibition above about 31%). Conditions: absorbance 615 nm, about 18 h, stronger effect = higher value.
The nature of assay [8]: growth suppression of yeast trafficking mutant, preliminary HTS, modulators of trafficking downstream of Golgi apparatus project, 1536-format plate, OD 615 nm (AID 637; in the data active = inhibition above about 30%). Conditions: yeast transport mutant growth, absorbance 615 nm, 18 h; stronger effect = higher value.
A short description of assay [9]: OD615 S. cerevisiae growth inhibition, permissive medium, pilot counter-assay, permissive growth control for S. cerevisiae lifespan shortening project (AID 705;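 active = growth inhibition above 25% in both replicates, a cutoff set 3 SD above the mean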). Conditions: OD615, 24 h, at 10 µM, stronger effect = higher value.
Assay [10] can be described thus: Restrictive medium S. cerevisiae growth inhibition, OD615, pilot screen of yeast lifespan reduction project, restrictive growth control (AID 706;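 active = growth inhibition above a set limit, 3 SD over mean compound inhibition, in both replicates, cut at about 43% in these data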;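 also: modified DeaD lifespan yeast strain shifted to restrictive glucose medium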). Conditions: OD615, 48 h, at 10 µM, stronger effect = higher value.
A short description of assay [11]: viability gain of MRP-1-high H69AR cells under doxorubicin, pilot screen, MRP-1 activator project, CellTiter-Glo, duplicate (AID 807;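 active = viability increase at or above a cutoff of the median across tested compounds plus 3 SD, cut at about 8.5% in these data, passing the limit was not always enough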;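 also: compound pretreatment 18-22 h then 72 h combined with doxorubicin; 0% = doxorubicin alone and 100% = vehicle without doxorubicin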). Conditions: H69AR viability with doxorubicin, CellTiter-Glo luminescence; at 10 µM; stronger effect = higher value.
Assay [12] in a line: growth suppression of beta-catenin knockout HCT116, pilot screen, human colon tumor cells (AID 823).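 Also: 0% = wells killed by 20 µM Hyamine and 100% = untreated DMSO cell wells.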 Conditions: CellTiter-Glo, 60 h, at 10 µM, stronger effect = lower value.
Assay [13] can be described thus: growth suppression of PTEN-deleted HCT116, pilot screen, cell-based, HCT116 clonal line, CellTiter-Glo (AID 824;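 active = viability at or below 27.92% in each of two runs, the all-compound median minus 4 SD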;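 also: 0% = 20 µM Hyamine control and 100% = vehicle cell control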). Conditions: 60 h, at 10 µM, stronger effect = lower value.
A short description of assay [14]: inhibitors of the yeast RAM network, pilot screen, dse1pr::URA3 reporter, 5-FOA selection (AID 869;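 active = inhibition over a set limit, the all-compound mean plus 3 SD, in both replicate runs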;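 also: 0% = DMSO wells with no growth and 100% = 10 µM 1-NA-PP1 with full growth; RAM network block rescues cells from 5-FOA so hits raise OD615 growth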). Conditions: S. cerevisiae dse1pr::URA3 5-FOA growth, OD615, 2 d; at 10 µM; stronger effect = higher value; strain carries analog-sensitive mutant Cbk1 kinase.
The nature of assay [15]: RAM signaling pathway blockade in yeast – S. cerevisiae, Pdr1DBD-CYC8 efflux-inhibited sensitized strain, primary screen (AID 1298;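 active = RAM network inhibition above 8.4% in each of two replicates, 3 SD over the compound average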;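 also: 0% = DMSO untreated cells without growth and 100% = 10 µM 1-NA-PP1 full growth; higher means more yeast growth rescued from 5-FOA killing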). Conditions: S. cerevisiae cbk1-as DSE1-URA3 strain, 5-FOA growth OD615, 2 d; at 50 µM; stronger effect = higher value.
Setting [16] is: H69AR cells + 2 uM doxorubicin, measured here: viability with 2 uM doxorubicin, stronger effect = lower value.
Setting [17] is: H69AR cells, compound alone cytotoxicity.

Chain of Receptor tyrosine-protein kinase erbB-2 (Homo sapiens) (P04626 whole entry, looked up): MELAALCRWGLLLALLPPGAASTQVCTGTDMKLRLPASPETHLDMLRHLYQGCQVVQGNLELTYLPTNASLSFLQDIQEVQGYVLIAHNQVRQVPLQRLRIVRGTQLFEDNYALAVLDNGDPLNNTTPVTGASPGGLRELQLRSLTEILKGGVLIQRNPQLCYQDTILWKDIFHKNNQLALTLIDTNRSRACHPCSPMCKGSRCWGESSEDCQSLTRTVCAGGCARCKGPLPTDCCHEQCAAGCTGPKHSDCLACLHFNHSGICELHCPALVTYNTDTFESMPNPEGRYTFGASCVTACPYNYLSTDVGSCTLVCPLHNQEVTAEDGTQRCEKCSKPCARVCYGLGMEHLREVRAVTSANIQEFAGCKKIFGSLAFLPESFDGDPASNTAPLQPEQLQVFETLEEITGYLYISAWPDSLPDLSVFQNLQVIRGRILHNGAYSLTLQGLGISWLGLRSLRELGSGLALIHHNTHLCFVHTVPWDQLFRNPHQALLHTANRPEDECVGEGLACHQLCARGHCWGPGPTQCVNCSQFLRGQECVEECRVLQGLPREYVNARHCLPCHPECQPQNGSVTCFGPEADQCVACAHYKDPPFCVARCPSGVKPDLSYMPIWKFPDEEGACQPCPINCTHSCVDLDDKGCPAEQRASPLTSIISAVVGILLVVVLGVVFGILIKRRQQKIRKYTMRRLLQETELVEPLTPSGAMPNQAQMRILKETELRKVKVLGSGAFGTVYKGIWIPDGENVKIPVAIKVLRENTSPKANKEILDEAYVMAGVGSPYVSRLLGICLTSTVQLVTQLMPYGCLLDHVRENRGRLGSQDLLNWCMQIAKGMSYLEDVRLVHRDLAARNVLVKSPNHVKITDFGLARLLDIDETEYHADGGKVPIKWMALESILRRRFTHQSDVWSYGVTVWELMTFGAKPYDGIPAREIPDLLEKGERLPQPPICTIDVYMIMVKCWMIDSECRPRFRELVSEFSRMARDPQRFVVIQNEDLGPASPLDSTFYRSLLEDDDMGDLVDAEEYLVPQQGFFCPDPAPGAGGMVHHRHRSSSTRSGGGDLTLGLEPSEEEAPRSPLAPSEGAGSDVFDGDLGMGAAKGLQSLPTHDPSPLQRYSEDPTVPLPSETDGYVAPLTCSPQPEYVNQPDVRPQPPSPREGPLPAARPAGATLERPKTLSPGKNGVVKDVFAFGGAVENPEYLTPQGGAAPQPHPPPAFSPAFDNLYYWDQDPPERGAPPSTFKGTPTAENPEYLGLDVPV

Regarding `COc1ccccc1OCC(=O)N1CCN(c2ccccc2OC)CC1`, the viability in assay [1] is 93.5%; in assay [3] it was 93.5% (inactive); in assay [4], 111% (inactive); in [5] it was 104% (inactive); in [6] (setting [16]), 91.2%; in assay [6] (setting [17]), 104%. Also, the viability was 96.9% (inactive) in assay [12] and 95% (inactive) in assay [13]. The Her2 level in [2] was 124% (inactive). For the same compound, the differential viability (reversal) in assay [6] (H69AR cells + 2 uM doxorubicin) is 13.2% (inactive). The inhibition is 3.78% (inactive) in assay [7], -2.7% (inactive) in assay [8] and 0.87% (inactive) in assay [14]. The results for the growth inhibition in [9] and in assay [10] were -3.77% (inactive) and -2.73% (inactive), respectively. In addition, the viability increase in assay [11] is -2.73% (inactive). Moreover, the RAM network inhibition in [15] was -1.28% (inactive).
In the case of `O=C(NCc1cccs1)C(Cc1ccccc1)n1cccc1` (stereo not given), the viability in assay [1] was 114%; in [3], 114% (inactive); in assay [4] it was 106% (inactive); in [5] it was 94.6% (inactive); in [6] (setting [16]), 86%; in assay [6] (setting [17]) it was 94.6%. Also, the results for the viability in assay [12] and in [13] were 92.6% (inactive) and 89.9% (inactive), respectively. In addition, the Her2 level in assay [2] was 110% (inactive). For the same compound, the differential viability (reversal) in assay [6] (H69AR cells + 2 uM doxorubicin) was 8.57% (inactive). In addition, the inhibition in [7] was -1.67% (inactive); in [8], -5.67% (inactive); in assay [14], 3.21% (inactive). The growth inhibition in assay [9] was 3.97% (inactive); in assay [10] it was -4.98% (inactive). In [11], the viability increase was 0.04% (inactive). For the same compound, the RAM network inhibition in [15] is 3.72% (inactive).
In the case of `CCOC(=O)N1CCC(NC(=O)c2ccc(CS(=O)(=O)c3c(Cl)cccc3Cl)o2)CC1`, the viability in assay [1] was 84.5%; in [3], 84.5% (inactive); in [4] it was 95.8% (inactive); in assay [5] it was 104% (inactive); in [6] (setting [16]) it was 96.6%; in [6] (setting [17]) it was 104%. The viability is 106% (inactive) in assay [12] and 93.5% (inactive) in [13]. In addition, in assay [2], the Her2 level was 90% (inactive). Further, the differential viability (reversal) in assay [6] (H69AR cells + 2 uM doxorubicin) is 6.95% (inactive). In addition, the inhibition in [7] is 2.31% (inactive); in [8], 0.83% (inactive); in assay [14], 1.53% (inactive). Also, the growth inhibition is -12.4% (inactive) in [9] and -27.1% (inactive) in assay [10]. The viability increase in assay [11] was -1.87% (inactive). The RAM network inhibition in [15] was 2.82% (inactive).
Consider `CCCN1CC23C=CC(O2)C(C(=O)O)C3C1=O` (stereo not given), for which the viability in assay [1] is 81.5%; in [3] it was 81.5% (inactive); in [4] it was 85.4% (inactive); in [5], 98.1% (inactive); in [6] (setting [16]), 99.7%; in assay [6] (setting [17]) it was 98.1%. Further, the results for the viability in assay [12] and in assay [13] were 100% (inactive) and 101% (inactive), respectively. Further, in assay [2], the Her2 level was 94% (inactive). The differential viability (reversal) in assay [6] (H69AR cells + 2 uM doxorubicin) was -1.58% (inactive). Further, the inhibition in [7] is -3.87% (inactive); in [8], 0.16% (inactive); in assay [14], 1.96% (inactive). In addition, the growth inhibition in assay [9] was -2.17% (inactive); in [10], 2.93% (inactive). In addition, the viability increase in assay [11] is -0.49% (inactive). The RAM network inhibition in assay [15] was -1.04% (inactive).
On to `CCOC(=O)N1CCC(NC(=O)Cn2c3c(c(-c4ccccc4Cl)cc2=O)CCC3)CC1`, for which the viability in assay [1] is 94.5%; in [3], 94.5% (inactive); in [4], 123% (inactive); in assay [5], 89.7% (inactive); in assay [6] (setting [16]), 89.6%; in assay [6] (setting [17]) it was 89.7%. Further, the viability in [12] was 88.8% (inactive); in [13], 91.9% (inactive). The Her2 level in assay [2] was 92.5% (inactive). The differential viability (reversal) in assay [6] (H69AR cells + 2 uM doxorubicin) was 0.145% (inactive). The inhibition in assay [7] is -6.67% (inactive); in assay [8] it was -1.67% (inactive); in assay [14] it was 2.06% (inactive). In addition, the growth inhibition in assay [9] is -9.94% (inactive); in assay [10], -0.355% (inactive). Moreover, in [11], the viability increase was -0.33% (inactive). In addition, the RAM network inhibition in [15] is 4.05% (inactive).

By viability is commonly meant a read-out of living cells in per cent, often relative to untreated cells. A word on the inhibition: it is the drop in the measured response relative to a control, in per cent.
